# Test results published in PMC5540273 (PLoS ONE, 2017).
# Assays:
# Settings in all cases: concentration: 1 μM,replicates: in singlicate; n = 1
# IKK-alpha = system: T1, IKK-alpha
# T1 construct: gene CHUK
# IKK-beta = system: T2, IKK-beta
# T2 construct: gene IKBKB
# IKK-epsilon = system: T3, IKK-epsilon
# T3 construct: gene IKBKE
# INSRR = system: INSRR
# INSR = system: INSR
# IRAK1 = system: IRAK1
# IRAK3 = system: IRAK3
# IRAK4 = system: IRAK4
# ITK = system: ITK
# [1] = system: JAK1(JH1domain-catalytic)
# 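Further: KINOMEscan kinase panel screen.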
Structure (SMILES),%Inh (IKK-alpha) [%],%Inh (IKK-beta) [%],%Inh (IKK-epsilon) [%],%Inh (INSRR) [%],%Inh (INSR) [%],%Inh (IRAK1) [%],%Inh (IRAK3) [%],%Inh (IRAK4) [%],%Inh (ITK) [%],%Inh [1] [%]
O=C(NCC1CC1)c1ccc(-c2cc(C(=O)NC3CC3)ccc2F)cc1 [GW810445],0,0,0,0,0,0,1,0,0,0
Cc1ccc(CC(=O)N2CCc3cc(-c4cn(C)c5ncnc(N)c45)ccc32)cc1 [GSK2634758],1,0,36,12,4,13,0,0,13,6
Cc1cccc(-c2nc(Nc3ccncc3)c3sccc3n2)n1 [GW869641],32,22,0,5,31,18,0,0,12,0
C[C@@H]1CNc2c(sc3ccc4nc(-c5ccc(O)cc5)ccc4c23)C(=O)N1,27,24,14,0,7,97.1,14,14,3,0
CC(C(=O)NC1CCN(c2ccnc(Nc3ccc(F)cc3)n2)C1)c1ccc(Cl)cc1 (stereo not drawn) [GSK1379713],0,0,0,10,0,0,0,0,10,5
O=C1NCCc2[nH]c(-c3ccncc3)cc21,88,40,2,0,8,98.6,0,0,0,6
Cl.Cl.NC[C@H](CC1CCCCC1)NC(=O)c1ccc(-c2ccnc3[nH]ccc23)s1 [GSK1581428],31,72,31,100,5,57,13,6,5,56
Cc1nnc(-c2ccc3occ(-c4ccc(S(C)=O)cc4)c3n2)o1 (stereo not drawn),0,0,0,0,0,0,0,0,8,8
CN(c1ccccc1CNc1nc(Nc2ccc3c(c2)CC(=O)N3)ncc1C(F)(F)F)S(C)(=O)=O,0,0,35,69,93.5,26,65,27,56,74
Cc1ccn2nc(-c3ccc(F)cc3)c(-c3ccncc3)c2c1.Cl [GW457859],0,0,16,0,0,13,0,0,0,16
O=C(Nc1ccccc1)c1cccc(Oc2ccc3nccn3n2)c1,0,0,91.5,86,0,25,3,21,0,0
CCCC(=O)Nc1n[nH]c2ncccc12 [SB-601436],0,0,0,0,0,0,0,0,0,5
O=C(Nc1cccc(C(F)(F)F)c1)c1cccc(Oc2ccc3nccn3n2)c1,0,0,0,22,2,25,0,13,21,2
CS(=O)c1ccc(-c2coc3ccc(-c4n[nH]c(=O)o4)cc23)cc1 (stereo not drawn),8,0,0,1,17,55,0,28,0,1
c1ccc(Oc2ccc(Nc3ccnc4ccc(-c5ccccn5)cc34)cc2)cc1 [GW407034],9,14,11,0,5,22,13,25,13,22
C[C@@H]1CCN(C(=O)N2CCCC2)C[C@@H]1N(C)c1ncnc2[nH]ccc12,23,19,17,12,0,6,8,0,0,99.6
N#Cc1cccc(C(=O)NC2CCN(c3ccnc(Nc4ccc(F)cc4)n3)C2)c1 (stereo not drawn) [GSK1379708],16,16,0,0,4,17,27,2,2,17

Structure (SMILES),%Inh (IKK-alpha) [%],%Inh (IKK-beta) [%],%Inh (IKK-epsilon) [%],%Inh (INSRR) [%],%Inh (INSR) [%],%Inh (IRAK1) [%],%Inh (IRAK3) [%],%Inh (IRAK4) [%],%Inh (ITK) [%],%Inh [1] [%]
Cc1ccc2c(-c3ccnc(Nc4ccc(C(F)(F)F)cc4)n3)cnn2n1 [GW819776],38,10,0,1,14,73,4,0,10,4
COC(=O)Nc1nc2cc(Oc3ccc(NC(=O)Nc4cc(C(F)(F)F)ccc4Cl)cc3)ccc2[nH]1.Cl [GW697465],35,16,0,0,0,23,0,8,12,21
CC(C)c1nc(-c2cccc(NS(=O)(=O)c3ccccc3)c2)c(-c2ccnc(Nc3ccc4c(c3)CN(C)CC4)n2)s1 [GSK1649598],2,15,42,0,35,65,10,16,47,25
Cn1ccc2ncnc(Oc3ccc(NC(=O)Nc4cncc(C(F)(F)F)c4)c(Cl)c3)c21,0,0,0,0,0,0,0,0,0,0
Cc1n[nH]c2cc(Nc3ccnc(Nc4cccc(CN5CCOCC5)c4)n3)ccc12 [GW682569],0,25,38,0,7,79,89,87,1,48
COc1ccc(Nc2nccc(N3CCC(NC(=O)c4cccc(C#N)c4)C3)n2)cc1 (stereo not drawn) [GSK1379730],0,6,0,0,0,10,0,3,14,6
Cc1ccc(C(=O)Nc2ccc(Oc3ccc4nc(NC(=O)C5CC5)cn4c3)c(F)c2)c(=O)n1-c1ccccc1,61,56,0,0,0,0,44,0,57,14
CS(=O)(=O)c1cccc(CNc2nc(Nc3ccc4c(c3)[C@@H]3C[C@@H]4CNC3=O)ncc2C(F)(F)F)c1,5,0,87,74,94.5,39,0,0,49,93
CC(C)S(=O)(=O)N1CCN(Cc2ccc3c(c2)nc(NC(=O)c2ccsc2)n3C[C@H](O)c2ccccc2)CC1 [GW635815],20,13,52,27,67,90,49,80,97.6,5
NC(=O)Nc1sc(-c2ccc(F)cc2)cc1C(N)=O [GW789449],78,100,0,10,37,41,15,12,26,91.4
O=C(Nc1cccc(Oc2ccc3nccn3n2)c1)Nc1cccc(C(F)(F)F)c1,34,0,0,15,0,13,23,0,0,27
CN1CCN(CCCNc2nccc(-c3c(-c4ccc(F)cc4)nn4cc(C(N)=O)ccc34)n2)CC1 [GW622475],0,0,39,0,2,29,0,11,10,5
CCOC(=O)N1CCC(n2cnc(-c3ccc(F)cc3)c2-c2ccnc(N)n2)CC1 [SB-219952],0,0,0,0,0,10,19,11,0,0
CN(c1ccc2c(c1)nc(NCc1ccc(F)cc1)n2C)c1ccnc(Nc2ccc(CS(C)(=O)=O)cc2)n1.Cl [GW813244],15,0,0,15,27,49,1,0,0,38
Cn1cc(-c2cccc3c(N)c(C(N)=O)nnc23)cn1,28,39,0,9,19,31,9,17,15,9
Cn1ccc2ncnc(Oc3ccc(NC(=O)Nc4cccc(C(F)(F)F)c4)c(Cl)c3)c21,53,19,6,0,16,0,0,0,1,0
